From paper PMC5540273 (PLoS ONE, 2017)

Tests used:
Conditions in all cases: concentration: 1 μM, replicates: in singlicate; n = 1
[1] = test system: T1, MST1
T1 construct: gene STK4

[2] = test system: T2, MST2
T2 construct: gene STK3

[3] = test system: T3, MST3
T3 construct: gene STK24

[4] = test system: MST4
[5] = test system: MTOR
[6] = test system: MUSK
[7] = test system: MYLK2
[8] = test system: MYLK4
[9] = test system: MYLK
[10] = test system: MYO3A
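Further: KINOMEscan kinase panel screen.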

Compound	%Inh [1] [%]	%Inh [2] [%]	%Inh [3] [%]	%Inh [4] [%]	%Inh [5] [%]	%Inh [6] [%]	%Inh [7] [%]	%Inh [8] [%]	%Inh [9] [%]	%Inh [10] [%]
CSc1ccc(-c2cc3ncnc(SCC(=O)O)c3s2)cc1	13	20	22	7	36	0	0	9	0	0
Cn1ccc2ncnc(Oc3ccc(NC(=O)Nc4ccncc4)c(Cl)c3)c21	0	0	0	0	11	0	11	0	0	14
COc1cc(Nc2nccc(N3CCC(NC(=O)c4cccc(NC(C)=O)c4)C3)n2)cc(OC)c1OC (stereo not drawn) [GSK1379754]	12	7	0	0	7	12	17	2	14	5
CCCCCc1nc2c(N)ncnc2n1CCCCC [SKF-97255]	0	0	0	0	0	0	6	12	17	1
COc1cc2ncn(-c3cc(OCc4sccc4Cl)c(C(N)=O)s3)c2cc1OC [GSK448459]	21	68	0	0	11	7	31	72	37	12
CCn1cnc2c(N)ncnc21 [GW345098]	8	7	20	0	0	2	2	7	29	12
Cc1cccc(Cn2ccn3c(=O)cc(N4CCOCC4)nc23)c1 [GSK2297542]	7	0	23	0	17	2	4	6	41	11
Cc1cccc(-c2nc(Nc3ccc4ncsc4c3)c3ccccc3n2)n1 [GW867588]	18	0	0	16	0	0	0	0	0	0
Cl.Oc1cccc(Nc2ccnc3cc(-c4ccncc4)ccc23)c1 [GW494601]	0	0	13	0	4	0	24	0	95.9	40
O=c1cc(N2CCOCC2)nc2n(Cc3cccc(C(F)(F)F)c3)ccn12 [GSK2297543]	10	0	9	0	4	3	0	2	18	19
Cc1cn2c(=O)cc(N3CCOCC3)nc2n1Cc1cccc(Cl)c1Cl [GSK2334006]	14	0	0	0	37	27	32	9	8	0
Nc1nccc(-c2c(-c3ccc(F)cc3)ncn2C2CCN(CC(F)(F)F)CC2)n1 [SB-236560]	96.9	0	0	0	0	22	0	0	1	0
N#Cc1c(N2CCOCC2)sc(-c2ccn[nH]2)c1-c1ccc(Cl)cc1	21	0	19	0	0	0	8	5	23	3
O=C1Cc2cc(Nc3nc(NCc4cccc(S(=O)(=O)C(F)(F)F)c4)ncc3C(F)(F)F)ccc2N1	14	27	0	1	29	0	0	8	2	0
CC(=O)Nc1ccc(COc2ccc(Nc3ccnc4cc(-c5ccccn5)ccc34)cc2)cc1.Cl [GW440148]	0	30	22	0	13	8	3	16	13	27
O=C(NCCCN1CCOCC1)c1cccc(Nc2nccc(Nc3ccc(Oc4ccccc4)cc3)n2)c1 [GW663929]	0	34	14	0	12	2	0	25	0	35
COc1ccc(CNC(=O)NC2CCN(c3ccnc(Nc4ccc(OC)cc4)n3)C2)cc1 (stereo not drawn) [GSK1379727]	0	0	0	0	13	7	8	0	22	18

Compound	%Inh [1] [%]	%Inh [2] [%]	%Inh [3] [%]	%Inh [4] [%]	%Inh [5] [%]	%Inh [6] [%]	%Inh [7] [%]	%Inh [8] [%]	%Inh [9] [%]	%Inh [10] [%]
[2H]C([2H])(c1cccc(C(F)(F)F)c1C)n1ccn2c(=O)nc(N3CCOCC3)cc12 [GSK2336394]	2	0	11	0	18	8	0	0	12	4
O=C(Nc1cccc(-c2nn3ncccc3c2-c2ccnc(Nc3cccc(C(F)(F)F)c3)n2)c1)c1c(F)cccc1F [GSK299495]	9	23	0	0	17	26	0	0	11	41
Cc1ccc(NC(=O)c2ccnc(N3CCN(C)CC3)c2)cc1-c1ccc(C(=O)NCC2CC2)cc1 [GW775604]	27	11	0	0	0	4	0	0	0	0
CN(C(=O)c1ccc(-c2cc(-c3c[nH]nc3-c3ccccn3)ccn2)cc1)C1CCOCC1 [GW810083]	8	13	34	0	10	0	0	0	0	0
CC(C)Oc1ccc2c(-c3ccnc(Nc4ccc(N5CCN(C)CC5)cc4)n3)cnn2n1 [GW696155]	0	0	59	16	27	42	61	99.6	17	30
CCc1ccnc(/C=C/c2n[nH]c3cc(Sc4ccccc4C(=O)NC)ccc23)c1	6	36	19	4	12	0	0	0	0	0
CNc1ncnc2[nH]ncc12 [SKF-18355]	36	0	0	0	17	14	3	5	0	0
Cc1nnc(-c2ccc(C)c(-c3ccc(C(=O)Nc4ccc(NS(C)(=O)=O)cc4)cc3)c2)o1 [GW702865]	6	0	0	0	28	0	0	8	3	23
NS(=O)(=O)c1cccc(-c2ccc3ncc(N4CCOCC4)nc3c2)c1 [GSK1535721]	0	0	0	0	9	0	0	12	2	15
O=C(NOCC1CC1)c1ccc(F)c(F)c1Nc1ccc(I)cc1Cl	0	0	4	0	28	0	0	0	0	0
Cc1ccc(C(=O)NCC(N)=O)cc1-n1c(C)cc(OCc2ccc(F)cc2F)c(Br)c1=O	13	4	26	0	0	0	12	14	7	14
O=c1cc(N2CCOCC2)nc2n(Cc3cccc(Cl)c3Cl)c(C3CC3)nn12 [GSK2358994]	0	41	4	0	0	0	0	0	14	0
NS(=O)(=O)c1cccc(-c2ccc3nccc(-c4cccc(S(N)(=O)=O)c4)c3c2)c1 [GW867253]	11	0	5	0	32	10	0	2	0	0
CN1c2ccc(NCc3ccc(F)cc3)cc2-c2c(cnn2C)S1(=O)=O	0	28	0	0	20	3	0	0	12	0
CN(C1=C(c2ccccc2)C(=O)NC1=O)c1ccccc1 [SB-334860]	0	6	7	0	28	0	11	19	11	33
COc1ccc(S(=O)(=O)NC2CCN(c3cc(C)nc(Nc4cccc(C#N)c4)n3)CC2)cc1.O=C(O)C(F)(F)F [GSK1653539]	0	0	13	0	28	0	0	0	3	17
